Here are results for 48 compounds from PubChem BioAssay AID624297 (National Center for Advancing Translational Sciences (NCATS), 2012).

Molecules are shown by their SMILES. The campaign covered roughly 340,000 compounds. About 6,200 (1.8%) were called active. Another 10% or so got no clear call; they are omitted. What follows is part of a selection rich in actives, with near analogues and random picks from the rest. Values without a mark were called inactive. Calls come from the whole dose curve; as a rule, active = well fitted activation curve with a large enough effect; inconclusive = small, poorly fitted or top-dose-only effect; inactive = no such curve, though single readings can be large or run the other way.
Potency is the fitted concentration of half-maximal effect.

The assay is described as follows: A quantitative high throughput screen for small molecules that induce DNA re-replication in SW480 colon adenocarcinoma cells. For re-replication activation: % of control where 0% means no effect. Note: nearly all actives have a fitted effect of over 55% in size. The note with it: Hoechst DNA content imaging, 48 h; series mostly up to 46.1 µM; re-replication activation: at the top concentration. The gist of the method: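 DNA re-replication was detected as more nuclei of elevated Hoechst intensity after 48 hr exposure to compound (23 nL pinned per well of 250 cells).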
As to `CC(=O)NC(=O)c1ccccc1O`, the “re-replication activation” value was -1.55%.
With `O=C(Nc1ccc(O)cc1)c1ccccc1O`, the “re-replication activation” value was -4.02%.
Regarding `Cc1[nH]c(=O)c(C(=O)/C=C/c2ccccc2)c2c1CCCC2`, the Potency was 20.6 µM (active).
Turning to `O=C1CC(C(=O)O)NC(=S)N1` (stereo not drawn), the “re-replication activation” value was -8.61%.
The same measure, in the same setting: in the case of `CCc1c(Nc2ccccc2C)nc(N)[nH]c1=O` it was -0.657%.
As to `O=C(O)C(=Cc1ccccc1[N+](=O)[O-])c1ccccc1`, the “re-replication activation” value is -4%.
`CC(Nc1ccc([N+](=O)[O-])cc1[N+](=O)[O-])c1ccccc1` (stereo not drawn): the “re-replication activation” value is -1.62%.
Consider `C#CCOCCOCCOCCNc1nc(N2CCN(C(=O)[C@H](CO)n3cc([C@@H](N)C(C)C)nn3)CC2)nc(N2CCN(C(=O)[C@H](CCC(=O)O)n3cc([C@@H](N)[C@H](C)CC)nn3)CC2)n1`, for which the “re-replication activation” value is -0.653%.
In the case of `CN(CCc1ccccc1)C(=O)c1cccc(NC(=O)Cc2cccc(NC(=O)C3CCCN(C(=O)CCc4ccccc4)C3)c2)c1` (stereo not drawn), the “re-replication activation” value is 0.811%.
Still for that read-out and setting: next, `CC(C)Sc1nnc([C@H](Cc2ccccc2)NC(=O)OC(C)(C)C)o1`: -1.87%.
Regarding `CCC(CO)Oc1cc(NC(=O)c2cccc3ccccc23)c2ncn(C(C)C)c2c1` (stereo not drawn), the re-replication activation is -5.66% [at 9.22 µM].
Regarding `O=[N+]([O-])c1cc2ccccc2nc1-c1ccccc1`, the “re-replication activation” value was -4.95%.
Consider `O=C(Nc1ccc2nc3n(c(=O)c2c1)CCCC3)c1ccc(Cl)nc1`, for which the “re-replication activation” value was 3.67%.
As to `CC(C)(C)OC(=O)c1c(N)n(CCCN2CCCC2=O)c2nc3ccccc3nc12`, the “re-replication activation” value was -6.4%.
As for `O=C1Cc2cc(S(=O)(=O)Nc3cccc(F)c3)ccc2N1`, the “re-replication activation” value is -6.13%.
Take `C[C@]12c3[nH]c4ccc(Cl)cc4c3CCN1C(=O)[C@@H](CC(=O)NCCCn1ccnc1)C[C@@H]2C(=O)N1CCOCC1`: the “re-replication activation” value was 59.9%.
As for `COc1ccc(NC(=O)/C(N=Nc2cccc(S(=O)(=O)Nc3ccc(SC(F)F)cc3)c2)=C(\C)O)cc1`, the “re-replication activation” value was -12.2%.
On to `CN(c1ccccc1)S(=O)(=O)c1ccc(Cl)c(C(=O)OCC(=O)NCc2ccco2)c1`, for which the “re-replication activation” value was -20.4%.
As for `Oc1ccc(-c2nc3ccccc3nc2-c2ccc(O)cc2O)c(O)c1`, the “re-replication activation” value was -1.54%.
With `Cc1ccc(CNC(=O)COC(=O)C2CCC2)cc1`, the “re-replication activation” value was -1.38%.
Turning to `O=C(CC1Sc2ccccc2NC1=O)NNc1ccc(Cl)c(Cl)c1` (stereo not drawn), the “re-replication activation” value was 26.7%.
The same measure, in the same setting: in the case of `O=C(Nc1ccccn1)C1CCN(S(=O)(=O)c2ccccc2)CC1` it was -5.61%.
As for `NC(CSC1(c2ccccc2)c2ccccc2-c2ccccc21)C(=O)O` (stereo not drawn), the “re-replication activation” value was -2.84%.
Turning to `FC(F)(F)c1nnc2ccc(N3CCN(c4ccccc4)CC3)nn12`, the “re-replication activation” value is 0.3%.
Take `Cc1c(C(=O)N2CCCc3ccccc32)sc2nc(-c3ccccc3)cn12`: the “re-replication activation” value is -5.48%.
Same read-out and setting: next, `NC(=O)c1ncn([C@@H]2O[C@H](CNCc3cnc(N4CCOCC4)s3)[C@@H](O)[C@H]2O)n1`: 2.79%.
Regarding `CCCCCCCCCCOC(=O)Cn1c(COc2cccc(OC)c2)[n+](C)c2ccccc21`, the “re-replication activation” value is -6.85%.
As to `CCOc1ccc(NC(=O)CN(C)C(=O)c2cccc(S(=O)(=O)N3CCCC3)c2)cc1OCC`, the Potency is 6.51 µM (active).
Consider `CCN(CC)C(=O)c1sc2nc(-c3ccccc3)ccc2c1N`, for which the Potency is 20.6 µM (active).
For `C/C(CC(=O)NCc1ccc(Cl)cc1)=N\NC(=O)COc1ccc(C)cc1Br`, the Potency is 14.6 µM (active).
As to `COc1ccc(/C=C/C(=O)Nc2ccc(C34CC5CC(CC(O)(C5)C3)C4)cc2)cc1OC`, the Potency is 18.4 µM (active).
Regarding `CCCSC(=S)NC1CCS(=O)(=O)C1` (stereo not drawn), the Potency is 16.4 µM (active).
In the case of `Cc1c(C(=O)N2CCCc3ccccc32)oc2ccccc12`, the “re-replication activation” value was -0.943%.
For `CCC(=O)Nc1ccc2nc(C)n(Cc3ccccc3Cl)c(=O)c2c1`, the “re-replication activation” value is -2.2%.
As to `Cc1cc([N+](=O)[O-])c(=O)[nH]c1C`, the “re-replication activation” value is -0.856%.
As for `COC(=O)c1c(CCl)noc1C(=O)NC(C)C`, the Potency was 20.6 µM (active).
Take `O=C(COC(=O)c1cccnc1Cl)NC(=O)NC1CCCCC1`: the “re-replication activation” value is -1.97%.
For `O=C(NN=Cc1ccccc1O)NN=Cc1ccccc1O`, the Potency was 16.4 µM (active).
As to `COc1cccc(NC(=O)C2c3cc(OC)c(OC)cc3C(=O)N(C)C2c2cccnc2)c1` (stereo not drawn), the “re-replication activation” value was 2.23%.
On to `CCCCSc1nc2ccccc2[nH]1`, for which the “re-replication activation” value was -19.9%.
`COc1cccc(NC(=O)COC(=O)c2ccc3ccccc3n2)c1`: the “re-replication activation” value is 1.57%.
Consider `COc1ccccc1NC(=O)CN(c1ccccc1OC)S(=O)(=O)c1ccccc1`, for which the “re-replication activation” value is -10.6%.
In the case of `COc1cc(C#Cc2ccc3cc(CCCO)oc(=O)c3c2)cc(OC)c1`, the Potency was 3.26 µM (active).
For `N#CC(Cc1cc2ccccc2n1S(=O)(=O)c1ccccc1)OCc1ccccc1` (stereo not drawn), the “re-replication activation” value was 15.5%.
On the same count and under the same terms, next, `CCC(=O)/C(=C(/O)c1ccccc1)c1nc2ccccc2[nH]1`: 2.37%.
On to `O=C(NCC1(N2CCCCC2)CCCCC1)c1cccc(S(=O)(=O)Nc2ccccc2Cl)c1`, for which the “re-replication activation” value was 6.46%.
For the compound `Cc1ccc(COc2ccc(/C=N/NC(=O)CN3CCCCC3)cc2)cc1`, the “re-replication activation” value was 0.267%.
With `Cc1ccc2nc3c(cc(C(=O)NCCc4ccccc4)c(=N)n3CC3CCCO3)c(=O)n2c1` (stereo not drawn), the Potency was 11.6 µM (active).
